DT40 TDP1 no CPT: qHTS for Inhibitors of human tyrosyl-DNA phosphodiesterase 1 (TDP1): qHTS in cells in absence of CPT; DT40 Tdp1-/- hTDP1 cells, no CPT, ATP luminescence, 48 h; Potency, µM (doses to about 46.2 µM), hits mostly inhibitors; actives 15% (n = 420,000); note: nearly all actives have a fitted effect of over 55% in size
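Growth kinetics read by CellTiter-Glo luminescence after ≥48 hr at 37 °C. Cells: DT40 Tdp1-/- stably carrying human TDP1, 400 per well, compound exposure in the absence of CPT (DMSO vehicle).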
HT1080NT lethal: kills 2HG-producing HT-1080-NT fibrosarcoma cells; HT-1080-NT fibrosarcoma viability, CellTiter-Glo ATP luminescence, 48 h; Potency, µM (top dose mostly 46.1 µM), usual class: cytotoxic; actives 1.6% (n = 360,000); AID 686970;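 note: NT is the 2HG producing partner of a matched IDH1 knockdown line; nearly all actives have a fitted effect of over 55% in size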
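HT-1080-NT; 750 cells/well; 5% FBS RPMI; 48 h compound, 37 degrees C; CellTiter-Glo luminescence; curve fitting and curve-class assignment.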
DT40 TDP1 CPT: DT40-hTDP1 cell growth loss with CPT; chicken DT40 Tdp1-/-;hTDP1 cells + 20 nM CPT, ATP luminescence, 48 h; Potency, µM (titrated, usually from 46.2 µM), actives largely listed as inhibitors; actives 12% (n = 420,000); note: nearly all actives have a fitted effect of over 55% in size
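Cell growth measured by CellTiter-Glo luminescence after a minimum 48 h, 37 C compound exposure with 20 nM CPT in Tdp1-knockout DT40 cells stably expressing hTDP1, seeded 400/well; qHTS titration format.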
IL1B secr inh: inhibitors of inflammasome signaling (IL-1 beta secretion); activity change, % at 57.5 µM; THP-1 LPS/ATP IL-1B secretion, AlphaLISA, 16 h; hits give low values; AID 743279; actives 4.7% (n = 360,000); in the data active = activity change below about -50%; inconclusive = mostly about -30% to -49%
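THP-1 cells pretreated 1 hr with compounds (up to 57.5 uM final), then stimulated with LPS (250 ng/mL final) plus ATP (1.25 mM final); secreted IL-1B measured by AlphaLISA after 16 hr, decreased signal indicating inhibition.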
HT1080 IDH1KD tx: toxicity to HT-1080 IDH1 knockdown cells (counter line) | HT-1080 IDH1 knockdown viability, ATP luminescence, 48 h | Potency, µM (top dose mostly 46.1 µM), most hits filed as cytotoxic | actives 2% (n = 360,000)
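CellTiter-Glo luminescence after 48 h compound exposure at 37 degrees C of IDH1-knockdown HT-1080 cells in 5% FBS RPMI. %Activity scaled between DMSO wells and cell-free media wells, with curves fitted and assigned curve classes.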
Large screens that a line does not name were inactive. Shown are actives, neighbours in structure and some others; about 19% of the full set was active somewhere. Unless noted, calls come from the whole dose curve; as a rule, active = well fitted curve in the direction sought with a large enough effect; inconclusive = small, poorly fitted or top-dose-only effect, or another doubt; inactive = no such curve, though single readings can be large; an effect the other way counts as inactive or inconclusive.

Cc1ccc(C(=O)c2c3ccc(C(F)(F)F)cc3nn2CCC(N)=O)cc1	DT40 TDP1 CPT inconclusive
O=C(Nc1ccc(Br)cc1)c1cccc(OC(=S)N2CCOCC2)c1	DT40 TDP1 no CPT inconclusive, HT1080NT lethal inconclusive, DT40 TDP1 CPT inconclusive, HT1080 IDH1KD tx inconclusive
O=c1[nH]c2ccc(Cl)cc2c(-c2ccccc2)c1N1CCN(CCO)CC1	DT40 TDP1 no CPT inconclusive, HT1080NT lethal 11µM, DT40 TDP1 CPT inconclusive, HT1080 IDH1KD tx inconclusive
CC(=O)Nc1ccc(S(=O)(=O)NCCC(=O)Nc2ccc(C)cn2)cc1	none
O=S(=O)(c1ccc(OC(F)(F)F)cc1)N1CCN(c2nc(-c3ccccc3)nc3ccccc23)CC1	none (no result: HT1080NT lethal, IL1B secr inh, HT1080 IDH1KD tx)
CCn1c(=O)cc(OCC(=O)N2CCN(c3ccc(C(C)=O)cc3)CC2)c2ccccc21	none (no result: HT1080NT lethal, IL1B secr inh, HT1080 IDH1KD tx)
O=C(NCC(c1cccs1)N1CCOCC1)c1ccccc1NS(=O)(=O)c1ccc(Br)cc1 (configuration not stated)	DT40 TDP1 no CPT 15µM, DT40 TDP1 CPT inconclusive
CCOC(=O)C1=C(CS(=O)(=O)c2ccc(Br)cc2)NC(=O)NC1c1ccccc1 (configuration not stated)	DT40 TDP1 no CPT inconclusive, DT40 TDP1 CPT 21µM (no result: HT1080NT lethal, IL1B secr inh, HT1080 IDH1KD tx)
CC(C)(C)c1ccc(OCCCC(=O)NNC(=O)c2ccccc2O)cc1	DT40 TDP1 no CPT 18µM, HT1080NT lethal inconclusive, DT40 TDP1 CPT inconclusive, HT1080 IDH1KD tx inconclusive
Nc1c(C(=O)NC2CC2)c2nc3ccccc3nc2n1-c1ccc2c(c1)OCO2	DT40 TDP1 no CPT inconclusive, DT40 TDP1 CPT inconclusive, IL1B secr inh -51.1
CC(C)(C)OC(=O)N1CCCN(C(c2ccnc3ccccc23)c2nnnn2-c2ccc3c(c2)OCCO3)CC1 (configuration not stated)	DT40 TDP1 no CPT 3.7µM, HT1080NT lethal 23µM, DT40 TDP1 CPT inconclusive, HT1080 IDH1KD tx inconclusive
Cc1ccc(S(=O)(=O)N(c2nc(N(C)C)nc(N(C)C)n2)n2cnnc2)cc1	none
O=S(=O)(c1ccccc1)n1nc(-c2ccc(Cl)cc2)nc1NCc1ccccc1	DT40 TDP1 no CPT 16µM, DT40 TDP1 CPT inconclusive (no result: HT1080NT lethal, IL1B secr inh, HT1080 IDH1KD tx)
Cc1cccc2c(C(=O)N3CCN(c4ccccc4)CC3)cc(-c3ccncc3)nc12	DT40 TDP1 no CPT 2.9µM, HT1080NT lethal 1.3µM, DT40 TDP1 CPT 2.6µM, HT1080 IDH1KD tx 1.3µM
CS(=O)(=O)N(CC(=O)NCCc1ccccc1)c1cc(C(F)(F)F)ccc1Cl	none (no result: HT1080NT lethal, IL1B secr inh, HT1080 IDH1KD tx)
Cc1ccc(CNC(=O)c2ccc(-c3nc(CS(=O)(=O)c4ccc(C)cc4)c(C)o3)cc2)cc1	DT40 TDP1 no CPT 7.3µM, DT40 TDP1 CPT 13µM (no result: HT1080NT lethal, IL1B secr inh, HT1080 IDH1KD tx)
CCOC(=O)c1ccccc1NC(=O)c1cc2sccc2n1C	none
Cc1ccc(NC(=O)CSC2=NN3CCCC(=O)N=C3S2)cc1Cl	DT40 TDP1 no CPT 21µM, DT40 TDP1 CPT inconclusive
CC(C)C1CC(CCNCc2ccc(N(C)C)cc2)(c2ccccc2)CCO1 (configuration not stated)	DT40 TDP1 no CPT 7.31µM, DT40 TDP1 CPT 7.31µM, IL1B secr inh -100.4, HT1080 IDH1KD tx inconclusive
CC(CCc1ccccc1)NC(=O)CCNC(=O)Cn1ccc2ccccc2c1=O (configuration not stated)	none
CC(C)[Si]1(C(C)C)OCC2OC(n3cnc4c(N)ncnc43)C(N)C2O[Si](C(C)C)(C(C)C)O1 (configuration not stated)	DT40 TDP1 no CPT 11.6µM, DT40 TDP1 CPT 13µM, IL1B secr inh inconclusive, HT1080 IDH1KD tx inconclusive
CCOc1ccc(CCNC(=O)C2CCN(C(=O)c3cc4sccc4n3CC)CC2)cc1OCC	DT40 TDP1 no CPT 18.4µM, DT40 TDP1 CPT 16.4µM (no result: HT1080NT lethal, IL1B secr inh, HT1080 IDH1KD tx)
Cc1ccccc1NC(=O)c1ccc(Cl)c(S(=O)(=O)N2CCCCCC2)c1	DT40 TDP1 no CPT 16µM, DT40 TDP1 CPT inconclusive (no result: HT1080NT lethal, IL1B secr inh, HT1080 IDH1KD tx)
Cc1cc2c(nc1C)CCCN2C[C@@H](C)O/N=C1/[C@H]2CCn3c(=O)n(-c4ccccc4)c(=O)n3[C@H]2[C@H](O)[C@@H]2O[C@H]12	DT40 TDP1 no CPT inconclusive, DT40 TDP1 CPT inconclusive, IL1B secr inh -54
Cc1ccccc1CN(C)CC(=O)Nc1c(C)cccc1C(C)C	DT40 TDP1 no CPT 3.3µM, DT40 TDP1 CPT inconclusive, IL1B secr inh -86

Screens as filed in PubChem BioAssay.
